# Out of some 54,000 sequences screened, about 4,600 (8.5%) were called active. Rule as the data show it: active = GI50 up to about 1.1 µM and inactive = higher. Only a selection was taken, and actives are over-represented in it overall. Results with a measured potency or affinity are listed apart.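 The compound was tested at five concentrations on cells cultured in 96-well plates, with a 48-hour exposure period. Here, GI50 denotes the concentration required for 50% inhibition of growth.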
# Tested on: LOX IMVI
# Assay: NCI tumour cell line growth inhibition, 48 h
row,Substance,GI50
1,"CISPLATIN, CHEMBL11359",1.41 µM
2,"[Bis(aminomethyl)dimethylsilane]tetrachloroplatinum(IV), CHEMBL2146190",7.48 µM
3,"cis-Bis[[(trimethylsilyl)methyl]amino]tetrachloroplatinum(IV), CHEMBL2146191",5.48 µM
4,"[Bis(aminomethyl)ethylmethylsilane]tetrachloroplatinum(IV), CHEMBL2146192",7.41 µM
5,"[Bis(aminomethyl)tetramethylenesilane]tetrachloropaltinum(IV), CHEMBL2146189",3.26 µM
6,"[Bis(aminomethyl)pentamethylenesilane]tetrachloropaltinum(IV), CHEMBL2146204",0.74 µM
7,"[Bis(aminomethyl)dimethylsilane]dichloroplatinum (II), CHEMBL2146201",38.6 µM
8,"[Bis(aminomethyl)tetramethylenesilane]dichloropaltinum(II), CHEMBL2146205",22.3 µM
9,"[Bis(aminomethyl)pentamethylenesilane]dichloropaltinum(II), CHEMBL2146202",0.889 µM
10,"mu-(1,7-nanodiamine-N,N')bis-(cis-aminedichloroplatimum (II)), CHEMBL2146215",12.6 µM
